From PubChem BioAssay
The source made the active and inactive calls. Unless noted, how the calls were made is not given here.

Columns and labels:
[1] = resazurin metabolic signal in HepG2 cells – cell-based, resazurin fluorescence, 24 h, PK04 Diversity Set, profiling panel (AID 1172); settings: HepG2 viability, higher = more signal; further: test concentration not given here
[2] = budding yeast growth changes without added modifier – OD600, strain BY4716, 24 h, basal condition, primary screen (AID 1173); settings: S. cerevisiae BY4716 growth, OD600, 24 h; higher = more signal, called active from +8 up or from −8 down
[3] = viability profiling in MM1S myeloma cells – cell-based, resazurin fluorescence, basal, 24 h, PK04 Diversity Set, profiling panel (AID 1174); settings: higher = more signal, called active from +8 up or from −8 down;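 further: MM1S multiple myeloma cell line; test concentration not given here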
[4] = molecular target: Dihydroorotate dehydrogenase (quinone), mitochondrial (Plasmodium falciparum (isolate 3D7)) (UniProt Q08210); test: inhibition of P. falciparum DHODH – biochemical, C-terminal His tag, absorbance 600 nm, primary screen (AID 1175); settings: PfDHODH enzyme, DCIP absorbance 600 nm; higher = more signal, called active from +8 up or from −8 down;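 further: recombinant parasite enzyme with a five histidine tag at its C terminus; test concentration not given here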
[5] = inhibition of PAO1 biofilm formation – strain PAO1, LB-PBS medium, absorbance 600 nm, primary screen (AID 1176); further: test concentration not given here; settings: P. aeruginosa PAO1 growth/biofilm, A600, 12 h; higher = more signal
[6] = growth modulation of vineyard yeast isolate – strain RM11-1a, OD600, basal, 24 h, primary screen (AID 1177);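 further: cultures grown under basal conditions with no added stressor; test concentration not given here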; settings: S. cerevisiae RM11-1a growth, OD600, 24 h; higher = more signal, called active from +8 up or from −8 down
[7] = growth of efflux-deficient E. coli DRC39 – strain DRC39, OD650, 24 h, E. coli filamentation inducers, primary screen (AID 1178);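 further: growth measured as culture turbidity by optical density at 650 nm; test concentration not given here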; settings: E. coli DRC39 acrAB, higher = more signal, called active from +8 up or from −8 down
[8] = growth of efflux-deficient E. coli DRC39 – strain DRC39, OD650, 48 h, E. coli filamentation inducers, primary screen (AID 1179);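 further: screen aims at cell division blockers that make cells filament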; settings: E. coli DRC39 delta-acrAB growth, higher = more signal, called active from +8 up or from −8 down
[9] = viability profiling in RPMI8226 myeloma cells – cell-based, resazurin fluorescence, basal, 24 h, PK04 Diversity Set, profiling panel (AID 1180); settings: higher = more signal;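 further: RPMI8826 multiple myeloma cell line at 5000 cells per well; test concentration not given here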
[10] = molecular target: E3 ubiquitin-protein ligase XIAP (Homo sapiens) (UniProt P98170); test: small molecules binding XIAP protein – biophysical, small-molecule microarray, fluorescence 635 nm, primary screen (AID 1181); settings: higher = more signal;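 further: score merges 667 nm emission and signal to noise over triplicate slides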
Sequence of E3 ubiquitin-protein ligase XIAP (Homo sapiens) (P98170 whole entry, looked up): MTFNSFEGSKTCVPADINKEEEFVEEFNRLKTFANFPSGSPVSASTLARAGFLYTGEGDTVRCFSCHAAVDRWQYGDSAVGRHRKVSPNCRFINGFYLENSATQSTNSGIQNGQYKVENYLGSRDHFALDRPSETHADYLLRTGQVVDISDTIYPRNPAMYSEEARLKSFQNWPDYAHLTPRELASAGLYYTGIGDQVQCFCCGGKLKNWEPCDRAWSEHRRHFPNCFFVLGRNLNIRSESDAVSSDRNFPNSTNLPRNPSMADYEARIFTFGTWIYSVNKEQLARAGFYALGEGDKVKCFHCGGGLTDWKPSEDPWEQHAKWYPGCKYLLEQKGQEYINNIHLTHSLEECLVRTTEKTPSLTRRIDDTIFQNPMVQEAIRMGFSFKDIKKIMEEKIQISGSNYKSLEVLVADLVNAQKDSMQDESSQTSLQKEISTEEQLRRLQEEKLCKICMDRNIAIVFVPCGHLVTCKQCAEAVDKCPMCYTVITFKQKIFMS

Sequence of Dihydroorotate dehydrogenase (quinone), mitochondrial (Plasmodium falciparum (isolate 3D7)) (Q08210 whole entry, looked up): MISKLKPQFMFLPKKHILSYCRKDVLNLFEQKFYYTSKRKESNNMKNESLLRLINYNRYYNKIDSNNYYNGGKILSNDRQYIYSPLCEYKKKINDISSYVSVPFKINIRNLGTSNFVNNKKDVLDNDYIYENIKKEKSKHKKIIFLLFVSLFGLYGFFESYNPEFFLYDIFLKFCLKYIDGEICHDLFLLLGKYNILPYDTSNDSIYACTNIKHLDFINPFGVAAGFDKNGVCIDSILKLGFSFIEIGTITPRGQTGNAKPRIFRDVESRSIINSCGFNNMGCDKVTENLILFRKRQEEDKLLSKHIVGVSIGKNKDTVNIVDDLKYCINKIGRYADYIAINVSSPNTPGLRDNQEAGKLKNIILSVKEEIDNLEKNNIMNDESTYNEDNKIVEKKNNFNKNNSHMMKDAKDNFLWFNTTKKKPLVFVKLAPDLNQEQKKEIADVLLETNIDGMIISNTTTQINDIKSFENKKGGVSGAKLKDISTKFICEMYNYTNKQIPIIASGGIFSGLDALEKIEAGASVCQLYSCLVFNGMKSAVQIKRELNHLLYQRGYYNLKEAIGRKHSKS

Row | SMILES | z-score [1] | z-score [2] | z-score [3] | composite z-score [4] | z-score [5] | z-score [6] | z-score [7] | z-score [8] | z-score [9] | composite z-score [10]
1 | O=C1NC(=O)C2C1C=CC(C(O)C(c1ccccc1)c1ccccc1)N2Nc1ccc(Cl)cc1Cl (stereo not given) | -2.23 | -2.63 (inactive) | -1.05 (inactive) | 0.125 (inactive) | 0.599 (inactive) | 1.17 (inactive) | -0.659 (inactive) | -0.712 (inactive) | -1.62 | 0.236
2 | COCCOC(=O)N1C(=O)[C@@]2(c3cc(C#Cc4ccc(OC)cc4)ccc31)[C@H](C(=O)N1CCCCCCC1)[C@H]1C(=O)O[C@H](c3ccccc3)[C@H](c3ccccc3)N1[C@@H]2c1ccc(OCCO)cc1 | 0.73 | 0.777 (inactive) | 1.15 (inactive) | -1.37 (inactive) | 3.3 (inactive) | 0.262 (inactive) | 1.11 (inactive) | 2.25 (inactive) | 0.425 | 0.47
3 | CCOC(=O)C1=CCC(c2ccc(C)cc2)N(S(=O)(=O)c2ccc(C)cc2)C1 (stereo not given) | 0.28 | 1.94 (inactive) | -0.714 (inactive) | -0.526 (inactive) | 0.173 (inactive) | 1.03 (inactive) | -0.764 (inactive) | -0.56 (inactive) | -1.63 | 0.128
4 | [N-]=[N+]=NCc1ccccc1[C@@H]1OC(c2ccc(OCCCO)cc2)=N[C@]1(Cc1ccccc1N=[N+]=[N-])C(=O)N1CCOCC1 | -0.54 | -0.532 (inactive) | -1.21 (inactive) | -0.52 (inactive) | 0.727 (inactive) | 0.602 (inactive) | -0.38 (inactive) | -0.265 (inactive) | -1.64 | 0.358
5 | O=C1c2ccccc2[C@](Cc2ccccc2I)(C(=O)NC2CC2)[C@H](c2ccc(CO)cc2)N1Cc1ccccc1 | 0.621 | 0.401 (inactive) | 0.414 (inactive) | 0.159 (inactive) | 0.14 (inactive) | -0.377 (inactive) | -0.0358 (inactive) | 0.0388 (inactive) | 0.535 | -0.0663
6 | CCc1oc(CC[C@@H](CO)NC(=O)NCCn2cc(C3(O)CCCCC3)nn2)c(C(=O)OC)c1C(=O)OC | -0.676 | -1.16 (inactive) | -0.658 (inactive) | -0.32 (inactive) | -0.109 (inactive) | -0.298 (inactive) | -0.247 (inactive) | -0.64 (inactive) | -0.626 | -0.0078
7 | C=CCNC(=O)[C@H]1[C@@H]2C(=O)O[C@@H](c3ccccc3)[C@@H](c3ccccc3)N2[C@@H](c2ccccc2OCCO)[C@]12C(=O)Nc1ccc(C#CC3=CCCCC3)cc12 | -2.93 | 1.97 (inactive) | -8.87 (active) | 0.266 (inactive) | 1.89 (inactive) | 3.11 (inactive) | -0.639 (inactive) | -0.0547 (inactive) | -7.09 | 0.112
8 | C=CCOC(=O)[C@H]1[C@@H]2C(=O)O[C@@H](c3ccccc3)[C@@H](c3ccccc3)N2[C@@H](c2ccc(OCCOC(=O)[C@@H]3C[C@@H]4C(=O)N[C@@H](CCCC[N+](C)(C)C)C(=O)N4[C@@H]3c3ccc(O)cc3)cc2)[C@]12C(=O)Nc1ccccc12 | 0.863 | -3.17 (inactive) | 0.844 (inactive) | -2.77 (inactive) | 0.988 (inactive) | 0.545 (inactive) | 0.0865 (inactive) | -0.661 (inactive) | 1.16 | 0.0055
9 | CCOC(=O)[C@H]1C/C=C/C[C@H](C(=O)OCC)C(=O)O[C@H]2[C@@H](OC)O[C@H](CO)[C@@H](OC(=O)Nc3ccc(C#N)cc3)[C@@H]2OC1=O | -4.61 | 0.516 (inactive) | -8.87 (active) | -1.26 (inactive) | 1.94 (inactive) | -0.166 (inactive) | 1.1 (inactive) | 1.58 (inactive) | -7.15 | 0.122
10 | C=CCOC(=O)[C@H]1[C@@H]2C(=O)O[C@@H](c3ccccc3)[C@@H](c3ccccc3)N2[C@@H](c2ccc(OCCOC(=O)[C@H]3C[C@H]4C(=O)N5CCC[C@H]5C(=O)N4[C@H]3c3ccc(O)cc3)cc2)[C@]12C(=O)Nc1ccc(I)cc12 | -0.495 | -1.03 (inactive) | -0.941 (inactive) | -1.73 (inactive) | 2.43 (inactive) | -0.632 (inactive) | -0.651 (inactive) | -1.05 (inactive) | -0.215 | 2.8
11 | COC(=O)[C@@]1(Cc2ccc(OC)cc2)[C@H]2c3cc(C(=O)N(C)C)n(CCN4CNCC4=O)c3C[C@H]2CN1C(=O)c1ccccc1 | 0.642 | 0.124 (inactive) | 0.622 (inactive) | -0.72 (inactive) | 0.371 (inactive) | -0.188 (inactive) | 0.479 (inactive) | -0.318 (inactive) | 0.777 | 0.597
12 | CC1CC/C=C\[C@H]2OC34C=CCN(c5ccc(Cl)cc5)C(=O)[C@H]3N(CCO)C(=O)[C@]4(C)C2C(=O)O1 (stereo not given in full) | -0.349 | -0.152 (inactive) | -1.13 (inactive) | -0.0582 (inactive) | 0.0962 (inactive) | -0.245 (inactive) | -0.135 (inactive) | -0.672 (inactive) | 0.102 | -0.0785
13 | C=C[C@H](COC(C)=O)N(C(=O)OC(C)(C)C)S(=O)(=O)c1ccc(Br)cc1 | 0.738 | -0.705 (inactive) | -0.76 (inactive) | -0.0237 (inactive) | -0.621 (inactive) | 0.625 (inactive) | 0.623 (inactive) | 0.386 (inactive) | -0.17 | 0.137
14 | COC(=O)[C@@]1(Cc2ccccc2)[C@H]2c3cc(C(=O)N4CCCC4)n(Cc4nc5ccccc5[nH]4)c3C[C@H]2CN1C(=O)c1ccccc1 | -0.415 | 1.22 (inactive) | -1.66 (inactive) | 0.374 (inactive) | 0.687 (inactive) | 0.759 (inactive) | -0.538 (inactive) | -1.1 (inactive) | -1.3 | 0.119
15 | C#CCN(CC1=CCCCC1)[C@H](c1ccccc1Br)[C@@H](O)Cc1ccccc1 | 1.47 | -2.52 (inactive) | 1.05 (inactive) | 0.0019 (inactive) | 0.236 (inactive) | 0.404 (inactive) | 0.657 (inactive) | 0.406 (inactive) | -0.486 | -0.209
16 | CCOC(=O)C1=CCC(c2ccccc2)N(S(=O)(=O)CC[Si](C)(C)C)C1 (stereo not given) | 1.17 | -1.48 (inactive) | 0.406 (inactive) | 0.49 (inactive) | -0.461 (inactive) | -0.0286 (inactive) | -0.117 (inactive) | 1.05 (inactive) | 0.681 | -0.192
17 | [N-]=[N+]=Nc1ccccc1C[C@]1(C(=O)NCC(O)CO)N=C(c2ccc(OCCCO)cc2)O[C@H]1c1ccccc1N=[N+]=[N-] (stereo not given in full) | -1.01 | -1.14 (inactive) | -2.08 (inactive) | 0.139 (inactive) | -0.428 (inactive) | 1.52 (inactive) | -0.0211 (inactive) | 0.622 (inactive) | -1.99 | 0.0968
18 | O=C1OCC=C[C@H]2OC34C=CCN(c5ccc6ccccc6c5)C(=O)[C@H]3N(CCCCCCO)C(=O)[C@@H]4[C@@H]12 (stereo not given in full) | 0.551 | -0.7 (inactive) | 0.645 (inactive) | -1.24 (inactive) | -0.717 (inactive) | -0.472 (inactive) | 0.841 (inactive) | 0.982 (inactive) | 0.683 | 0.086
19 | CC(=O)n1cc(C(O)C2C=CC3C(=O)N(C)C(=O)C3N2Nc2ccccc2)c2ccccc21 (stereo not given) | 0.362 | 0.125 (inactive) | -1.2 (inactive) | 0.0365 (inactive) | 1.07 (inactive) | 0.135 (inactive) | -0.321 (inactive) | -0.306 (inactive) | -1.11 | 0.229
20 | [N-]=[N+]=NCc1ccccc1C[C@]1(C(=O)O)N=C(c2ccc(OCCCO)cc2)O[C@H]1c1ccccc1N=[N+]=[N-] | -0.213 | -0.496 (inactive) | -1.43 (inactive) | 2.26 (inactive) | -0.043 (inactive) | 1.45 (inactive) | 0.989 (inactive) | -0.0775 (inactive) | -1.82 | 0.0808
21 | C=CCNC(=O)[C@@H]1[C@H]2C(=O)O[C@H](c3ccccc3)[C@H](c3ccccc3)N2[C@H](c2ccccc2OCCO)[C@@]12C(=O)N(C(=O)OCCOC)c1ccc(C#CCNC(N)=O)cc12 | -0.359 | 0.808 (inactive) | -0.0716 (inactive) | 0.0199 (inactive) | 1.1 (inactive) | 1.43 (inactive) | 0.404 (inactive) | 0.703 (inactive) | 0.122 | 0.171
22 | CCCC[C@@H]1C[C@H]1[C@@H](NC(=O)c1ccco1)c1ccc(C(=O)OC)cc1 | -0.351 | 0.788 (inactive) | -0.184 (inactive) | -0.271 (inactive) | 0.812 (inactive) | -0.716 (inactive) | -1.03 (inactive) | -0.489 (inactive) | -0.826 | 0.104
23 | [N-]=[N+]=NCc1ccccc1C[C@]1(C(=O)NCC(O)CO)N=C(c2ccc(OCCCO)cc2)O[C@H]1c1ccccc1 (stereo not given in full) | -0.237 | -1.16 (inactive) | -0.525 (inactive) | 0.105 (inactive) | 0.826 (inactive) | 0.125 (inactive) | -0.376 (inactive) | -0.193 (inactive) | -0.977 | 0.035
